Measured values published in ChEMBL document CHEMBL4513216, “Probing the Open Global Health Chemical Diversity Library for Multistage-Active Starting Points for Next-Generation Antimalarials” (ACS Infect Dis, 2020).
In all, about 68,000 compounds went through this assay and about 2,700 (4%) showed an effect of 50% or more. This is one part of a sample in which strong results are shown more often than they occur.

test system: Plasmodium berghei; experiment: Screen against P. berghei liver stage (PbLuc), transformed with Luciferase, at 2uM; assay type: functional, HepG2; conditions: tested at 2 uM

Compared with `O=C(NCC1(CO)CC1)c1ccccc1C(F)(F)F`, `CC(=O)NS(=O)(=O)c1ccc(F)c(C(F)(F)F)c1` is higher in INHIBITION: -41.99% for the first, -38.34% for the second.

Going from `Cc1ccc(N2CCCC(NCC(=O)NCC3CC3)C2)nn1` (stereo not drawn) to `CS(=O)(=O)NCC1CCCN(c2ccc(C#N)cn2)C1` (stereo not drawn), the INHIBITION falls from 42.92% to -0.3%.

Compared with `Cc1ccc(CNC(C)c2ccc3[nH]c(=O)[nH]c3c2)s1` (stereo not drawn), `CC(NCc1ccc(F)cc1)c1ccc2[nH]c(=O)[nH]c2c1` (stereo not drawn) is lower in INHIBITION: 74.87% for the first, -32.84% for the second.

Going from `COc1ccc(CNC(C)c2ccc3[nH]c(=O)[nH]c3c2)cc1` (stereo not drawn) to `CC(NC(=O)CSCC(N)=O)c1ccc(Oc2ccccc2)cc1` (stereo not drawn), the INHIBITION rises from 3.9% to 29.97%.

Compared with `CCN(CC1CCOC1)C(=O)c1ccn(-c2ccc(OC)cc2)n1` (stereo not drawn), `COc1c(CNCc2ccc(C(=O)N3CCCC3)cc2)c(C)nn1C` is lower in INHIBITION: -8.85% for the first, -36.39% for the second.

Compared with `Fc1ccccc1Sc1ccccc1CNC1=NCCN1`, `O=C(CSc1ccccc1F)NS(=O)(=O)c1ccc2c(c1)OCCO2` is higher in INHIBITION: -39.75% for the first, 12.81% for the second.

Compared with `OCC1CCCN1c1cc(NCc2cc3ccccc3o2)ncn1` (stereo not drawn), `Cc1cc(-c2nccs2)nc(C2CCN(Cc3ccc(F)cc3)CC2)n1` is higher in INHIBITION: -15.36% for the first, -12.17% for the second.

First: CC(C)(C)n1ncc2c1NC(=O)CC2c1cccc(O)c1 (stereo not drawn)
Second: Cc1noc(C)c1CN1CCC2(CC1)NC(=O)CC2c1ccncc1 (stereo not drawn)
The INHIBITION of the first is higher: 31.54% for the first, -12.36% for the second.

Compared with `CCN1CCCC(O)(CNCc2ccc3c(c2)OCO3)C1` (stereo not drawn), `CCN1CCCC(O)(CNCc2ccncc2)C1` (stereo not drawn) is higher in INHIBITION: 35.84% for the first, 50.02% for the second.

Going from `CCN1CCCC(O)(CNCc2ccccn2)C1` (stereo not drawn) to `N#Cc1cccnc1N1CCCN(C(=O)CCn2cccn2)CC1`, the INHIBITION rises from -36.39% to 41.76%.

Going from `Cc1ccc(CN2CCn3c(CNC(=O)c4cccn4C)cnc3C2)s1` to `Cc1ccc(CN2CCn3cc(CN4CCN(C)CC4)nc3C2)cc1`, the INHIBITION rises from -40.86% to 18.32%.

First: COc1cccc(CN2CCC3(COCc4cnc(N(C)C)nc43)C2)c1 (stereo not drawn)
Second: Cc1ccc2c(c1)C1(CCN(C(N)=O)CC1)CN2C(=O)N(C)C
The INHIBITION of the first is higher: 23.93% for the first, -22.42% for the second.

First: CSCc1cccc(S(=O)(=O)NCCCn2ccnc2)c1
Second: COc1ccc(C(C)NC(=O)NCCCn2cncn2)cc1F (stereo not drawn)
The INHIBITION of the first is higher: 16.48% for the first, -40.52% for the second.

Compared with `c1cnn(CC2CN(c3ncnc4ccsc34)CCO2)c1` (stereo not drawn), `CCn1nc(C)c2ncnc(N3CCCC(C)C3)c21` (stereo not drawn) is higher in INHIBITION: 32.39% for the first, 73.48% for the second.

Compared with `Cc1cc(F)ccc1C(=O)N1C[C@@H]2COC[C@]2(CN(C)C)C1`, `COC[C@]12COC[C@H]1CN(C(=O)c1ccc(F)cc1C)C2` is higher in INHIBITION: 25.58% for the first, 57.85% for the second.

Compared with `O=C(c1ccnnc1)N1C[C@@H]2COC[C@]2(COCC2CC2)C1`, `O=C(C1=CCCC1)N1C[C@@H]2COC[C@]2(COCC2CC2)C1` is higher in INHIBITION: -57.61% for the first, 24.23% for the second.

Going from `Cc1cc(F)ccc1C(=O)N1C[C@@H]2COC[C@]2(COCC2CC2)C1` to `COC[C@]12COC[C@H]1CN(C(=O)C1CC(F)(F)C1)C2`, the INHIBITION falls from 65.38% to -22.65%.

Compared with `CCOc1c(F)cccc1C(=O)N(c1cccnc1)C(C)C`, `O=C(CCCOc1ccccc1F)Nc1cc[nH]n1` is higher in INHIBITION: -56.64% for the first, -9.47% for the second.

Compared with `CC1(C)CN(C(=O)c2ccc3nncn3c2)CCS1`, `Cc1ccc2c(c1)C1(CCN(C(N)=O)CC1)CN2CC1CC1` is higher in INHIBITION: -17.04% for the first, 52.12% for the second.

First: Cc1nccn1-c1cccc(N2CCC(OCC3CCCCO3)CC2)n1 (stereo not drawn)
Second: O=S(=O)(c1ccc2c(c1)OCCO2)N1CCC(OCc2ccccn2)C1 (stereo not drawn)
The INHIBITION of the first is higher: -16.7% for the first, -26.14% for the second.

Compared with `COc1ccc(OC)c2c(C)cc(N(C)Cc3cc(C)on3)nc12`, `CC(NC(=O)COc1nc(C(C)(C)C)no1)c1ccco1` (stereo not drawn) is lower in INHIBITION: 38.87% for the first, 1.22% for the second.

Going from `Cc1cccc(CN2CC3(CCN(C4CCOC4)CC3)OCC2=O)n1` (stereo not drawn) to `CC(=O)N1CCC2(CC1)CN(CC1CC1)c1ccc(F)cc12`, the INHIBITION falls from 15.98% to -18.44%.

Going from `O=C(CN1CCCC(c2ncc[nH]2)C1)NCC(F)(F)F` (stereo not drawn) to `O=C(CCC(F)(F)F)N1CCCC(c2ncc[nH]2)C1` (stereo not drawn), the INHIBITION falls from 51.23% to -1.64%.

Compared with `O=C(CN1CCCC(c2ncc[nH]2)C1)NCCCN1CCCCCC1=O` (stereo not drawn), `Cn1c(CN2CCCC2)nnc1C1CCCN(C(=O)C2CCOCC2)C1` (stereo not drawn) is higher in INHIBITION: -21.61% for the first, -19.54% for the second.

Compared with `CS(=O)(=O)CCC(=O)N1CCC2(CCCN(C3CCOCC3)C2=O)C1` (stereo not drawn), `Cn1cc(C2CCCN2C(=O)CS(=O)(=O)C2CCCC2)cn1` (stereo not drawn) is higher in INHIBITION: -11.19% for the first, -0.06% for the second.

First: O=C(O)c1cc(S(=O)(=O)Nc2cccc3c2OCCO3)c(Cl)cc1F
Second: O=c1ccc2c([nH]1)CCN(S(=O)(=O)c1ccc3c(c1)OCCO3)C2
The INHIBITION of the first is lower: -47.76% for the first, 14.45% for the second.

First: CCOc1ccc(C(F)(F)F)cc1NC(=O)N1CCC(C(N)=O)CC1
Second: CC(NC(=O)CSCC(N)=O)c1ccccc1Oc1ccccc1 (stereo not drawn)
The INHIBITION of the first is lower: -3.17% for the first, 51.7% for the second.

First: CCc1n[nH]c(NC(=O)c2ccc(Cl)cn2)c1Br
Second: CC(C(=O)Nc1nccs1)N1CCc2nn(C)c(=O)cc2C1 (stereo not drawn)
The INHIBITION of the first is lower: -3.87% for the first, 16.82% for the second.

Compared with `CN1CCN(Cc2cn3c(n2)CN(CC2CC2)CC3)CC1`, `c1c(CN2CCCC2)nc2n1CCN(CC1CC1)C2` is lower in INHIBITION: 70.17% for the first, -33.57% for the second.

Going from `CN1CCN(Cc2cn3c(n2)CN(Cc2cccnc2)CC3)CC1` to `CN1CCN(Cc2cn3c(n2)CN(Cc2ccncc2)CC3)CC1`, the INHIBITION rises from -59.73% to 51.26%.

First: c1c(CN2CCCCC2)nc2n1CCN(CC1CC1)C2
Second: CCCc1cc(N2CCCC2Cn2nc(C)nc2C)n2ncnc2n1 (stereo not drawn)
The INHIBITION of the first is lower: 7.13% for the first, 19.39% for the second.

Going from `CCCS(=O)(=O)NC(C)C(=O)NCc1ccc(N2CCCC2)nc1` (stereo not drawn) to `CCS(=O)(=O)CC(=O)NC(C)c1ccccc1Oc1ccccc1` (stereo not drawn), the INHIBITION falls from -5.15% to -28.15%.

Compared with `O=C(c1cc[nH]n1)N1CCC2(CC1)CC(Oc1cccnc1)CO2` (stereo not drawn), `O=S(=O)(c1ccc2c(c1)OCCO2)N1CCc2ccccc2C1` is higher in INHIBITION: -0.83% for the first, 50.57% for the second.

First: CCCc1nc(N2CCCC(C)C2)c2c(n1)c(C)nn2CC (stereo not drawn)
Second: CCN(CC)c1ncnc2c(C)nn(CC)c12
The INHIBITION of the first is higher: 15.58% for the first, -25.59% for the second.
